D2 PAM-1 = positive allosteric modulators of human D2 dopamine receptor; potentiation, % (concentration not given with the values); hit rate 0.23% among 360,000; DiscoveRx D2 beta-arrestin cells, luminescence, 90 min; 100% = 57 uM dopamine signal; in the data active = potentiation above about 50%; inconclusive = mostly about 30% to 49%
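D2 cells co-treated with compound plus 50 nM dopamine (EC20) for 90 min at 37 deg C to detect potentiation. Beta-arrestin recruitment was read as enzyme-fragment luminescence after 1 h at ambient temperature. Full response was set by 57 uM dopamine.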
D2 antagonist = antagonizes the human D2 dopamine receptor | inhibition, % at 10 µM | hit rate 2% among 340,000 | AID 485344 | HEK293 TREx D2 cells, calcium flux, dopamine EC80 | P14416; in the data active = inhibition above about 30%; inactive = below that, where a call was filed; also: 0% is about no effect
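Dopamine at EC80 is the agonist stimulus; test compounds precede it by 180 s. Calcium flux read kinetically in a force-coupled, inducible HEK293 T-REx D2 cell line.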
D2 ag-1 = activates the human D2 dopamine receptor. P14416. HEK293 T-REx D2 cells, calcium flux agonist mode. activation, % at 2 µM. hit rate 0.53% among 340,000. AID 485358;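 active = activation over 3 SD above normal in the single-dose calcium agonist read, cut at about 30% in these data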; also: 0% is about no effect
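In this primary screen, compounds producing a positive calcium signal within 180 s of addition to tetracycline-induced, force-coupled HEK293 Trex D2 cells are flagged; cells are dye-loaded with a no-wash calcium kit beforehand.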
D2 ag-2 = agonists of human D2 dopamine receptor (beta-arrestin). P14416. DiscoveRx PathHunter D2 beta-arrestin, luminescence, 90 min; 100% = 57 uM dopamine signal. activation, % (concentration not given with the values). hit rate 0.084% among 360,000. AID 624465; in the data active = activation above about 40%; inconclusive = between about 15% and that limit
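Agonist mode: compounds alone added to overnight-plated D2 PathHunter cells for 90 min at 37 C, with 57 uM final dopamine (EC100) defining full response. Beta-arrestin recruitment detected by chemiluminescent reagent, read after 1 h at ambient temperature.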
D2 PAM-2 = positive allosteric modulators of human D2 dopamine receptor; HEK293 T-REx D2, calcium flux, EC20 dopamine potentiation; potentiation, % at 10 µM; hit rate 0.34% among 340,000; AID 485347;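 active = potentiation over 3 SD above the plate norm, cut at about 30% in these data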; also: 0% is about no effect
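Cells plated with tetracycline inducer and held overnight at 30 C; calcium dye loaded 30–90 min at room temperature; baseline taken, compound added and read 180 s; EC20 dopamine then added and read 180 s.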
D3 ag = confirmation of human D3 dopamine receptor agonists, beta-arrestin; shares compounds with D2 ag-1; DiscoveRx D3 beta-arrestin cells, luminescence, 90 min; Potency, µM (highest dose often 76.9 µM), for inactives: at the highest dose activation, most hits filed as activators; hit rate 4% among 2,300;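 also: potency is read from the fitted curve at half-maximal effect; 100% = dopamine control response; nearly all actives have a fitted effect of over 70% in size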
Target sequence (P35462 whole entry, looked up): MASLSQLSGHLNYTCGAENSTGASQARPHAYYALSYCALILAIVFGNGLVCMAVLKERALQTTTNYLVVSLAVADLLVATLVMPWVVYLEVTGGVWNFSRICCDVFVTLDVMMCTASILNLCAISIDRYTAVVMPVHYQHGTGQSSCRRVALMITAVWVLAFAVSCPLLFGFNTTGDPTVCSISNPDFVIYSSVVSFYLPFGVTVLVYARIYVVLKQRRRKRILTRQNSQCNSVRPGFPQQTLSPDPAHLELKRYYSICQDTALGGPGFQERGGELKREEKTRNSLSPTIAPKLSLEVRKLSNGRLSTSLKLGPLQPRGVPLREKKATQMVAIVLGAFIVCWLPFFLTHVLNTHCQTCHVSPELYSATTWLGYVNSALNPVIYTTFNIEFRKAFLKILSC
D2 ag-3 = D2 receptor agonism, beta-arrestin counterscreen; hit rate 5.9% among 2,300; shares compounds with D2 ag-1; Potency, µM (titrated, usually from 76.9 µM), inactives show at the top dose activation, hits mostly activators; DiscoveRx PathHunter D2 beta-arrestin, luminescence, 90 min; response scale: percent relative to full dopamine signal; AID 720507; also: potency is read from the fitted curve at half-maximal effect; % of control where 0% means no effect; nearly all actives have a fitted effect of over 70% in size
* marks the source's active call; other numbers are inactive results; ? = inconclusive; . = no result shown. Only some compounds are listed: those with a hit (about 2.4% of all), similar ones and a draw of the others. Unless noted, calls follow the shape of the dose curve; as a rule, active = well fitted activation curve with a large enough effect; inconclusive = small, poorly fitted or top-dose-only effect; inactive = flat fitted curve, though single readings scatter.

SMILES | D2 PAM-1 | D2 antagonist | D2 ag-1 | D2 ag-2 | D2 PAM-2 | D3 ag | D2 ag-3
Cc1ccc(/C=N/NC(=O)c2nnn(-c3nonc3N)c2-c2cccs2)cc1 | -1 | 32* | 25 | -2 | 18 | 4% | 29%
O=C(CN1CCN(c2ccccn2)CC1)Nc1ccccc1F | 6 | 57* | 73* | 9 | -15 | 29% | 28%
COc1ccccc1NC(=O)Cn1c(=O)n(Cc2cccs2)c(=O)c2cccnc21 | . | . | 0 | . | -7 | . | .
CC(NC(=O)c1nn(C)c2c1CSc1ccccc1-2)c1ccccc1 (stereo not drawn) | . | . | 1 | . | 5 | . | .
c1ccc(-c2cn(-c3ccccc3)c3[n+]2CCS3)cc1 | -9 | 4 | -1 | -2 | 8 | . | .
O=S(=O)(c1ccc(F)cc1)N1CCc2ccccc21 | 7 | 36* | 8 | 1 | 3 | 4% | 2%
Cc1cc(C)c(OCC(=O)N(Cc2ccc(N(C)C)cc2)CC2CCCO2)c(C)c1 (stereo not drawn) | . | . | 0 | . | 5 | . | .
CCCn1c(SCc2nc(-c3ccccc3OCC)no2)nnc1-c1ccc(Cl)cc1 | . | . | 0 | . | -14 | . | .
COc1ccccc1CNC(=O)Cn1c(=O)oc2cc(S(=O)(=O)N3CCC(C)CC3)ccc21 | . | . | -1 | . | -6 | . | .
Cc1ccc(NC(=O)CN2C(=O)NC3(CCCC3)C2=O)c(Cl)c1 | -4 | -16 | -1 | -1 | 15 | . | .
CCC1=C2CC[C@H]3C(=O)N(CC(=O)OC)C(=O)[C@H]3[C@H]2[C@@]2(C)C(=NCC(=O)OC)OC(=O)N2C1=O | -3 | 28 | -1 | -4 | -4 | . | .
O=C(CSc1ncn[nH]1)N1N=C2/C(=C/c3ccccc3)CCCC2C1c1ccccc1 (stereo not drawn) | 9 | 33* | 41* | 12 | -14 | 6% | ?
O=C(Nc1ccccc1Cl)c1ccc(F)c(S(=O)(=O)NCc2ccc(Cl)c(Cl)c2)c1 | . | . | 0 | . | 0 | . | .
COc1ccccc1NC(=O)Cn1c(=O)c(CNc2ccccc2)cc2cc(OC)c(OC)cc21 | . | . | 0 | . | 6 | . | .
O=C(Cn1c(=O)c2cccn2c2ccc(F)cc21)NCCCN1CCN(c2ccccc2F)CC1 | -34 | 82* | 79* | ? | -19 | 4% | ?
COC(=O)c1ccccc1NC(=O)c1cc2cc(C)ccc2n1C | . | . | . | . | -5 | . | .
Cc1ccccc1CNC(=O)Cc1csc2ccccc12 | . | . | 1 | . | . | . | .
CC(C)c1ccc(NC(=O)C2CC3CCC2C3)cc1 (stereo not drawn) | -2 | 11 | 0 | 0 | -4 | . | .
CCc1cccc(C)c1NC(=O)c1nc2ccccc2nc1N1CCCCC1 | . | . | 0 | . | -8 | . | .
Cc1cc(O)c(C(C)C)cc1NC(=O)Nc1ccc([N+](=O)[O-])cc1 | -18 | . | . | -3 | . | . | .
CC(C)OC(=O)c1ccc(N2CCN(c3ccc(F)cc3)CC2)nc1 | -5 | -7 | -1 | 5 | -1 | . | .
O=C(CCN1CCN(c2ccc(F)cc2)CC1)Nc1ccccc1F | -17 | 65* | 35* | 2 | -37 | 4% | -1%
N#Cc1ccccc1NC(=O)CN1CCN(c2ccccn2)CC1 | -1 | -2 | 10 | 8 | -4 | . | .
COc1ccc(CNC(=O)CSc2nc(SC)ns2)cc1 | -4 | -6 | -1 | -3 | -10 | -10% | -3%
Cc1cccc(NC(=O)N2CCc3c(sc4c3CCCC4)C2c2ccc(F)cc2)c1 (stereo not drawn) | . | . | 10 | . | -8 | . | .
SMILES | D2 PAM-1 | D2 antagonist | D2 ag-1 | D2 ag-2 | D2 PAM-2 | D3 ag | D2 ag-3
CCc1noc(C)c1C(=O)NNC(=O)c1nn(CC)c(=O)c2ccccc12 | 25 | 12 | -1 | -5 | -1 | . | .
COc1ccc(CNC(=O)c2ccc(-c3nc(CSc4ccccc4)c(C)o3)cc2)cc1OC | . | . | 2 | . | 5 | . | .
CCOC(=O)C1=CCN(S(=O)(=O)c2ccccc2Cl)C1c1ccccc1 (stereo not drawn) | -7 | . | . | -1 | . | . | .
Cc1ccc(O)c(C(=O)c2cnc3c(c2)c(C)nn3C)c1 | -5 | 1 | 0 | -1 | -11 | . | .
O=S(=O)(Nc1nc2ccccc2[nH]1)c1ccc2ccccc2c1 | -6 | 1 | 56* | 0 | -19 | -30% | 0%
O=S(=O)(c1ccc(OCC(O)CN2CCC(Cc3ccccc3)CC2)cc1)N1CCOCC1 (stereo not drawn) | -16 | 27 | 63* | 7 | -23 | -4% | 20%
Cc1cccc(-n2c(CNC(=O)c3ccc(S(=O)(=O)N4CCCC4)cc3)n[nH]c2=S)c1 | -8 | 12 | -1 | -2 | -1 | . | .
CCc1nc(C)cn1S(=O)(=O)c1cc(C)c(OC)cc1C | -2 | -20 | 64* | -5 | -22 | 5% | 3%
COc1cc(C2C(=O)N(C3CCCCC3)CC(=O)N2CCc2ccccc2)ccc1OC(C)C (stereo not drawn) | . | . | 0 | . | 11 | . | .
Cc1nc2c(-c3ccccc3)c(C)[nH]n2c(=O)c1Cc1ccc(C(C)C)cc1 | . | . | -1 | . | -21 | . | .
COc1ccc(/C=c2\s/c(=C/C(=O)c3ccc(C)cc3)[nH]c2=O)cc1OC | -14 | -15 | 19 | -1 | 11 | -10% | -4%
CCS(=O)(=O)N1CCN(C(C)CCc2ccccc2)CC1 (stereo not drawn) | 3 | 28 | 61* | 13 | -21 | ? | ?
Oc1ccc(C2CNCc3sccc32)cc1O (stereo not drawn) | 71* | 96* | 84* | 63* | -23 | 3.5µM* | 2.8µM*
COc1ccc(Cl)cc1NC(=O)C1CCCN(S(=O)(=O)c2ccc3c(c2)CCCC(=O)N3)C1 (stereo not drawn) | . | . | 0 | . | . | . | .
COc1ccc(OC)c(CCNC(=O)CCCn2c(=O)c3cccn3c3ccccc32)c1 | . | . | 1 | . | -10 | . | .
C=C1[C@@H](CCO)N(S(=O)(=O)C(C)(C)C)C[C@@H]1C | . | . | . | 1 | . | . | .
C=C(C)C(=O)Nc1nnc(-c2ccccc2C)s1 | -23 | 52* | 0 | -1 | 10 | -5% | -4%
